Drawing on PubChem BioAssay, this text covers composite z-score and z-score for four molecules.

Activity calls are given as the source filed them. Unless noted, how the calls were made is not given here.

Experiment [1] has as its system Wnt5a (protein binding on small-molecule microarray). Briefly: small molecules binding Wnt5a protein – biophysical, small-molecule microarray, 635/667 nm fluorescence, primary screen (AID 1142).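 Further: fluorescence read at 667 nm with signal to noise per printed feature.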 The following applies: 635 nm fluorescence, higher = more signal.
The nature of experiment [2]: ATP-based viability of Huh7 replicon cells – cell-based, CellTiter-Glo luminescence, basal, 48 h, cytotoxicity control for HCV replication inhibitor project, primary screen (AID 1143).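 Further: Huh7 hepatoma cells carrying a hepatitis C replication reporter with no stimulus; test concentration not given here.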 To be noted: higher = more signal, called active from +8 up or from −8 down. For orientation: In antiviral work, replicon cells carry a viral genome segment that copies itself.
Experiment [3] is described as follows: Pseudomonas biofilm growth suppression – PAO1 strain, BacTiter-Glo luminescence, LB-PBS, primary screen (AID 1144). The following applies: P. aeruginosa PAO1 biofilm, 12 h, higher = more signal.
Experiment [4] is described as follows: basal CRE-LacZ reporter activity in PC12 – cell-based, unstimulated, primary screen (AID 1145). To be noted: no forskolin, luminescence, 4.5 h, higher = more signal, called active from +8 up or from −8 down.
The nature of experiment [5]: forskolin-driven CRE-LacZ activity in PC12 – cell-based, CRE-LacZ reporter, forskolin-stimulated, primary screen (AID 1146).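 Further: PC12 cells with 6xCRE LacZ reporter stimulated by forskolin 10 µM; beta-galactosidase reporter signal reflecting CREB driven transcription.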 To be noted: luminescence, 4.5 h, higher = more signal, called active from +8 up or from −8 down.
Experiment [6] has as its target Streptavidin (Streptomyces avidinii) (UniProt P22629). As to the kind of experiment: compounds binding control protein streptavidin – biophysical, small-molecule microarray, 635/667 nm fluorescence, artefact control for SMM compound annotation, primary screen (AID 1147).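 Further: signal reflects streptavidin binding to arrayed compounds as a control protein.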 To be noted: higher = more signal.
A short description of experiment [7]: probe aInhba binding on compound microarray – biochemical, small-molecule microarray, 635/667 nm fluorescence, primary screen (AID 1148).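 Further: score merges 667nm spot fluorescence with signal-to-noise for antibody binding to printed compounds.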 To be noted: higher = more signal.
In experiment [8] the target is Torsin-1A (Homo sapiens) (UniProt O14656). As to the kind of experiment: TOR1A wild-type binding on microarray – cell lysate, small-molecule microarray, lysate, 635/667 nm, primary screen (AID 1149). The following applies: COS7 hTOR1A-WT lysate, 635 nm fluorescence, higher = more signal.
For experiment [9] the target is unchanged. As to the kind of experiment: torsin A mutant lysate binding on microarrays – cell lysate, small-molecule microarray, COS7 lysate, 635/667 nm fluorescence, primary screen (AID 1150).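 Further: score pools 667 nm emission and signal to noise measuring lysate protein binding.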 The following applies: COS7 hTOR1A mutant lysate, 635 nm fluorescence, higher = more signal.
For experiment [10], the system named is Sonic hedgehog protein (Shh). As to the kind of experiment: Sonic hedgehog microarray binding compounds – biochemical, small-molecule microarray, 635/667 nm fluorescence, primary screen (AID 1151).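 Further: Shh protein binding to compounds spotted on small-molecule microarray slides; score combines spot fluorescence intensity with signal-to-noise across triplicate slides.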 To be noted: 635 nm fluorescence, higher = more signal.
Experiment [11] in a line: optical density shifts of acrAB sulA E. coli – strain DRC41, OD650, 48 h, E. coli filamentation inducer project, primary screen (AID 1152).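 Further: E. coli MC1000 strain DRC41 lacking acrAB efflux pump and sulA.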 The following applies: higher = more signal, called active from +8 up or from −8 down.
A short description of experiment [12]: probe aLefty1 binding on compound microarray – biochemical, small-molecule microarray, 635/667 nm fluorescence, primary screen (AID 1153).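 Further: score merges spot fluorescence with signal-to-noise ratio from the scanned slide images.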 The following applies: higher = more signal.
Experiment [13] can be described thus: plasmodial surface anion channel blockers, osmotic lysis – cell-based, P. falciparum Indochina, OD700, 1 h, primary screen (AID 1154). The following applies: P. falciparum Indochina infected RBC osmotic lysis, higher = more signal, called active from +8 up or from −8 down.
Experiment [14] is described as follows: plasmodial surface anion channel blockers, osmotic lysis – cell-based, P. falciparum Indochina, OD700, 2 h, primary screen (AID 1155).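 Further: lysis reports solute entry through the parasite surface anion channel PSAC.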 To be noted: P. falciparum Indochina infected erythrocytes, higher = more signal, called active from +8 up or from −8 down.
Experiment [15] can be described thus: changes in parasitized red cell lysis, either direction – P. falciparum Indochina, OD700, 3 h, PSAC antagonist project, primary screen (AID 1156). The following applies: P. falciparum-infected erythrocytes, osmotic lysis, higher = more signal, called active from +8 up or from −8 down.
Experiment [16] is described as follows: plasmodial surface anion channel blockers, osmotic lysis – cell-based, P. falciparum Indochina, OD700, 18 h, primary screen (AID 1157). The following applies: P. falciparum Indochina infected erythrocytes, osmotic lysis OD700, 18 h; higher = more signal, called active from +8 up or from −8 down.
A short description of experiment [17]: S6 kinase pathway phospho-S6 level changes – cell-based, A549, cytoblot, luminescence, serum-stimulated, primary screen (AID 1158).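 Further: serum-stimulated A549 lung adenocarcinoma cells; signal is phosphorylated S6 detected by cytoblot immunostaining with HRP secondary.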 The following applies: 5 h, higher = more signal.
Experiment [18] addresses NADPH oxidase 2 (Homo sapiens) (UniProt P04839). As to the kind of experiment: compounds shifting NOX2 Amplex Red fluorescence – cell-based, HEK293-NOX2, PMA-stimulated, NOX inhibitor project, primary screen (AID 1159). Further: test concentration not given here. To be noted: 45 min, higher = more signal, called active from +8 up or from −8 down.
In experiment [19] the target is NADPH oxidase 4 (Homo sapiens) (UniProt Q9NPH5). Briefly: compounds shifting NOX4 Amplex Red fluorescence – cell-based, HEK293-NOX4, tetracycline-induced, NOX inhibitor project, primary screen (AID 1160). The following applies: HEK293-NOX4, Amplex Red H2O2 fluorescence, 45 min; higher = more signal, called active from +8 up or from −8 down.
Experiment [20] deals with NADPH oxidase 5 (Homo sapiens) (UniProt Q96PH1). Briefly: compounds shifting NOX5 Amplex Red fluorescence – cell-based, HEK293-NOX5, NOX inhibitor project, primary screen (AID 1161). To be noted: HEK293-NOX5, ionomycin, 45 min, higher = more signal.
Chain of NADPH oxidase 5 (Homo sapiens) (Q96PH1 whole entry, looked up): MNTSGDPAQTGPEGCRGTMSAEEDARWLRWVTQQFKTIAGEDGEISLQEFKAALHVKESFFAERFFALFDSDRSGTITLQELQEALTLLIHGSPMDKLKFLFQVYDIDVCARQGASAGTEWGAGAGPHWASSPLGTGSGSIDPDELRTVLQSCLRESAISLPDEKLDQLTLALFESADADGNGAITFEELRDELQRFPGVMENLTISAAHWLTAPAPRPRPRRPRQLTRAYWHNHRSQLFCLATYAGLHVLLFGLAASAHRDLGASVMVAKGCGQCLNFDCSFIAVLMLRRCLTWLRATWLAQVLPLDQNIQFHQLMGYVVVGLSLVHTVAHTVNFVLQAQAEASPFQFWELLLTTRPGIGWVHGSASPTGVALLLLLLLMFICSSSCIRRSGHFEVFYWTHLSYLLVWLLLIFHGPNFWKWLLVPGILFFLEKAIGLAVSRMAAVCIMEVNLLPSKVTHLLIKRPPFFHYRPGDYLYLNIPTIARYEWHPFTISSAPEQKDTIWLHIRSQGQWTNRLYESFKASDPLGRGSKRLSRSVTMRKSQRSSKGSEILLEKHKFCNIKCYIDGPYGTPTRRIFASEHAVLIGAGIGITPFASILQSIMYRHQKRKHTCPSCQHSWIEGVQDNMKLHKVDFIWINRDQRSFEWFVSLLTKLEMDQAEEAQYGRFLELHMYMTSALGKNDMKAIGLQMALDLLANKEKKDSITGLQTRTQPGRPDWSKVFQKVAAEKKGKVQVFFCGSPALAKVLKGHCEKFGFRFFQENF

Chain of Streptavidin (Streptomyces avidinii) (P22629 whole entry, looked up): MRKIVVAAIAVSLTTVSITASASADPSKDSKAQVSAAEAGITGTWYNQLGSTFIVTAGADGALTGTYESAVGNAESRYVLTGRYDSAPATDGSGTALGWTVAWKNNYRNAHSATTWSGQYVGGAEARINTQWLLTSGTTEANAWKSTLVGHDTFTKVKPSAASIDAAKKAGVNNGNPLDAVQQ
Chain of NADPH oxidase 2 (Homo sapiens) (P04839 whole entry, looked up): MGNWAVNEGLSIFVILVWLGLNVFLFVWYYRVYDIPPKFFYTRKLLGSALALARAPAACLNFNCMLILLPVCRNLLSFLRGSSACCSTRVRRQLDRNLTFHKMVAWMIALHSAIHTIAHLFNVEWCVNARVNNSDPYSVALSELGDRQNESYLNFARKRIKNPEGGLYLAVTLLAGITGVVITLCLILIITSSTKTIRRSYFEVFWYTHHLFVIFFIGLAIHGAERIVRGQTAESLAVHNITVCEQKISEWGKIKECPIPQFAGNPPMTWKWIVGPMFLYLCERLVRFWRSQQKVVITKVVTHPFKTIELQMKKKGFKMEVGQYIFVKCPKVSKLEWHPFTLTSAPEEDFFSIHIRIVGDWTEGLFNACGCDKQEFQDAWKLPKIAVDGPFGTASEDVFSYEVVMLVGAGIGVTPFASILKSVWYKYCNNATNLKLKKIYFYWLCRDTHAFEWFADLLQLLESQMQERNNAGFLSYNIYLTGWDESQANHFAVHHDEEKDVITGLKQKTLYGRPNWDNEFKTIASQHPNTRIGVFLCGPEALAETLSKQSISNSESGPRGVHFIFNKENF
Chain of Torsin-1A (Homo sapiens) (O14656 whole entry, looked up): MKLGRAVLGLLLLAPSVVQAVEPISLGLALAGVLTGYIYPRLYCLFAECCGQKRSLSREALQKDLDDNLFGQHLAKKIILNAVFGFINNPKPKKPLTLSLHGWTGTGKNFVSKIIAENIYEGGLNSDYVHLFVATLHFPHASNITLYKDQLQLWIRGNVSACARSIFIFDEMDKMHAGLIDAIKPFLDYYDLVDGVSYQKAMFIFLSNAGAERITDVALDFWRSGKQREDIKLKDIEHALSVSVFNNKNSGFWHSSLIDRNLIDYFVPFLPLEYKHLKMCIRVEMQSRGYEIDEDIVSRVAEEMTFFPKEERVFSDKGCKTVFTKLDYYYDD
Chain of NADPH oxidase 4 (Homo sapiens) (Q9NPH5 whole entry, looked up): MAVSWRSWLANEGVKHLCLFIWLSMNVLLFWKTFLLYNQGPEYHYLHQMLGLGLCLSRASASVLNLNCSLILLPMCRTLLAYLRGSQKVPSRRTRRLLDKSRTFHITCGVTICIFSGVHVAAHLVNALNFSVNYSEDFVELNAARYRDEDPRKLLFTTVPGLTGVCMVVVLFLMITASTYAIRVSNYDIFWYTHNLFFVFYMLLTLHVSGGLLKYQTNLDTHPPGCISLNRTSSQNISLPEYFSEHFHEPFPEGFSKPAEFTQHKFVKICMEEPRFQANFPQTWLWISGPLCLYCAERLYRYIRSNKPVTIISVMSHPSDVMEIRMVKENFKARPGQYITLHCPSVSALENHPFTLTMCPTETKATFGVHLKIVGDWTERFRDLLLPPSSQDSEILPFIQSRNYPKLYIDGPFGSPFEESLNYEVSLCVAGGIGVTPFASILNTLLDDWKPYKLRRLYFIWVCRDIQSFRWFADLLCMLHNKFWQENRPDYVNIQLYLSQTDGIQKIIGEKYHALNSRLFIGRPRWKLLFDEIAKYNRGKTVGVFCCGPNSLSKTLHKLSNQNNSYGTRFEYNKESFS

Consider `[N-]=[N+]=NCc1ccccc1C[C@]1(C(=O)NCc2ccccc2)N=C(c2ccc(OCCCO)cc2)O[C@H]1c1ccccc1CN=[N+]=[N-]`, for which the composite z-score in [1] is 0.477; in [6] it was 0.208; in [7], 0.237; with Torsin-1A (Homo sapiens) [8] it was 0.135; with Torsin-1A (Homo sapiens) [9], 0.623; in experiment [10] it was -0.603. In addition, the composite z-score in experiment [12] was found to be 1.09. The z-score is -4.58 (inactive) in experiment [2]; -0.333 (inactive) in experiment [3]; 1.27 (inactive) in experiment [4]; -1.73 (inactive) in experiment [5]; 1.76 (inactive) in experiment [11]; 18.7 (active) in [13]. Also, the z-score in experiment [14] was 5.01 (inactive); in experiment [15], 2.53 (inactive); in experiment [16], 0.936 (inactive); in [17], 2.34; in experiment [18], -1.09 (inactive); in experiment [19], 0.145 (inactive). Also, in [20], the z-score was found to be 0.094.

With `COc1cc2c(cc1O)C(c1ccc(CN3CCCC3)cc1)N(Cc1cccc(OC(F)(F)F)c1)CC2` (stereo not given), the composite z-score was -0.0324 in experiment [1]; 0.0307 in experiment [6]; -0.15 in experiment [7]; 0.47 in the experiment with Torsin-1A (Homo sapiens) [8]; 1.13 in the experiment with Torsin-1A (Homo sapiens) [9]; 0.345 in [10]. Further, in experiment [12], the composite z-score is -0.131. For the same molecule, the z-score is -5.42 (inactive) in experiment [2]; 1.15 (inactive) in experiment [3]; 0.0924 (inactive) in experiment [4]; 0.248 (inactive) in experiment [5]; -4.5 (inactive) in [11]; 12.3 (active) in experiment [13]. Besides, the z-score in experiment [14] is 2.62 (inactive); in experiment [15] it was -0.608 (inactive); in [16], 1.14 (inactive); in experiment [17] it was -0.223; in experiment [18] it was -8.71 (active); in experiment [19], -4.77 (inactive). Also, the z-score in [20] is -6.04.

As for `COCCOC(=O)N1C(=O)[C@@]2(c3cc(C#CC4(O)CCCCCC4)ccc31)[C@H](C(=O)N1CCc3cc(OC)c(OC)cc3C1)[C@H]1C(=O)O[C@H](c3ccccc3)[C@H](c3ccccc3)N1[C@@H]2c1ccc(O)cc1`, the composite z-score came to 0.869 in experiment [1]; 0.398 in [6]; 0.306 in [7]; 1.25 with Torsin-1A (Homo sapiens) [8]; 0.538 in the experiment with Torsin-1A (Homo sapiens) [9]; 0.774 in [10]. The same molecule had a composite z-score in experiment [12] of 0.176. The z-score was -1.83 (inactive) in experiment [2]; 0.0231 (inactive) in experiment [3]; 1.68 (inactive) in experiment [4]; 8.06 (active) in experiment [5]; 1.27 (inactive) in experiment [11]; 1.31 (inactive) in experiment [13]. Moreover, the z-score in experiment [14] is 0.735 (inactive); in experiment [15] it was 1.89 (inactive); in experiment [16] it was 0.712 (inactive); in experiment [17] it was 0.278; in [18], 2.19 (inactive); in [19], 0.296 (inactive). In addition, in experiment [20], the z-score came to 0.725.

As for `NCCCC[C@@H]1NC(=O)[C@H]2C[C@@H](C(=O)NCc3ccc(F)cc3)[C@@H](c3ccc(O)cc3)N2C1=O`, the composite z-score in [1] is -0.0979; in experiment [6] it was 0.829; in [7] it was 0.0963; in the experiment with Torsin-1A (Homo sapiens) [8] it was 1.18; with Torsin-1A (Homo sapiens) [9], 2.58; in experiment [10] it was 1.11. The same molecule displayed a composite z-score in [12] of 0.954. Moreover, the z-score was 0.12 (inactive) in experiment [2]; -0.0714 (inactive) in [3]; 0.143 (inactive) in experiment [4]; 0.421 (inactive) in experiment [5]; -0.495 (inactive) in [11]; 2.55 (inactive) in experiment [13]. Moreover, the z-score in experiment [14] is 0.724 (inactive); in experiment [15], -3.15 (inactive); in experiment [16], 0.302 (inactive); in [17] it was -0.516; in experiment [18], 0.903 (inactive); in experiment [19] it was 0.941 (inactive). Further, the z-score in [20] turned out to be 0.993.
